Screening data from PubChem.
Sampled rows, rich in hits. Any-hit rate of the full collection: about 4%.
D1 potentiator: enhances dopamine response at the human D1 receptor; P21728; HEK293 TREx D1 cells, calcium flux, dopamine EC20 potentiation; potentiation, % at 10 µM; 360,000 tested, 0.036% active; AID 504651; in the data active = potentiation above about 30%; note: 0% is about no effect
Target sequence (P21728 whole entry, looked up): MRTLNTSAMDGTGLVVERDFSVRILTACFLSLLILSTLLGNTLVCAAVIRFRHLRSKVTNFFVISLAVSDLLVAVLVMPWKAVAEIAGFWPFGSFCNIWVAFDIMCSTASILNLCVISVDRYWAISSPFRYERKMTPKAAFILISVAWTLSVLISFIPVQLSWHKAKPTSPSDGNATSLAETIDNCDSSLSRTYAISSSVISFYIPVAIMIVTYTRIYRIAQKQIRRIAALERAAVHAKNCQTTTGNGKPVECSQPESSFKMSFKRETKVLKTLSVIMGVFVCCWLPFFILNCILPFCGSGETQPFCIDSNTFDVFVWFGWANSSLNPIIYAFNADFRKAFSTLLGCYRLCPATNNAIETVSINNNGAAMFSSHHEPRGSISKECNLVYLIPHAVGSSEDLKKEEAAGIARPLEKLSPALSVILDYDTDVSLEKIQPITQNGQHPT
D1 ag: agonists of human D1 dopamine receptor; P21728; HEK293 T-REx D1 cells, calcium flux, agonist mode; activation, % at 2 µM; 360,000 tested, 1% active; AID 504660; note: 0% is about no effect
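Tetracycline-induced HEK293 TREx D1 cells, force-coupled to calcium signalling, were dye-loaded with a no-wash calcium kit. Compound was pin-added after a 10 s baseline. Fluorescence was read kinetically at 1 cycle/s for 180 s, with calcium rises flagged as agonism.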
Glioma ERSR ind: induces the endoplasmic reticulum stress response in human glioma cells; AID 602332; 420,000 tested, 0.02% active; Potency, µM, without a hit: at the top dose activation, usual class: activators; U87-MG GRP78 promoter luciferase reporter, 16 h; active = well fitted activation curve with a large enough effect; note: potency is the fitted concentration of half-maximal effect; series mostly up to about 76 µM; % of control where 0% means no effect; nearly all actives have a fitted effect of over 35% in size
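Stably transfected U87-MG glioma cells carrying a GRP78-based luciferase sensor; 16 h compound incubation. Luminescence end-point read 10 min after Bright-Glo addition at room temperature.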
D1 antag: blocks dopamine activation of the human D1 receptor. P21728. HEK293 TREx D1 cells, calcium flux, dopamine EC80; hits give low values. activity change, negative = inhibition, % at 10 µM. 360,000 tested, 3.2% active. AID 504652; in the data active = activity change below about -30%; note: % is set by controls: 0 for no effect and ±100 for the full control effect
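Calcium flux readout: force-coupled, inducible Hek293 Trex D1 line, cells induced overnight at 30 C with tetracycline, dye-loaded 30–90 min at RT. Antagonism scored against EC80 dopamine challenge given 180 s after compound.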
TRHR enhancer: allosteric enhancers of human TRH receptor. TRHR cells, fluo-8 calcium fluorescence, EC20 TRH enhancement. enhancement, % at 2 µM. 360,000 tested, 0.66% active; in the data active = enhancement above about 30%; note: 0% is about no effect
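TRHR-expressing cells loaded with fluo-8 calcium dye were read kinetically (ex 480/em 530) during compound addition, then stimulated with an EC20 of TRH (10 nM final). Enhancement of the Gq-mediated intracellular calcium response was scored.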
TRHR agonist: agonists of human TRH receptor | TRHR cells, calcium flux fluo-8, FDSS agonist mode | activation, % at 2 µM | P34981 | 360,000 tested, 0.18% active | AID 493084; note: 0% is about no effect
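Read-out: compound-evoked intracellular calcium rise in TRHR cells, fluo-8 dye, kinetic FDSS fluorescence at 1 s/cycle following a 10-cycle baseline. Cells cultured overnight before dye loading (30 min–1.5 h, RT).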
An asterisk follows results filed as active; . = no result shown. Cut-off read from the data, not from the text of the source, unless noted: active = activation above about 30%; inactive = the rest.

SMILES	D1 potentiator	D1 ag	Glioma ERSR ind	D1 antag	TRHR enhancer	TRHR agonist
CCOc1ccc(CNC(=O)c2ccc(Sc3ccc(C)cc3)c(NC(C)=O)c2)cc1	6	4	-4%	-14	26	-1
COc1ccc(N(C)S(=O)(=O)c2cccc(C(=O)Nc3ccc4c(c3)OCCO4)c2)cc1	-11	-1	-4%	-35*	-1	0
COC(=O)Cn1ccc2cc(S(=O)(=O)N3CCCCCC3)ccc21	-9	2	0%	8	-4	0
NC(=O)[C@@H]1CCCN1C(=O)CCN1Cc2ccccc2OC(c2ccccc2F)C1 (some centres not stated)	.	.	-5%	.	.	.
COc1cccc2cc(-c3nnc(SCC(=O)NCCc4ccccc4)n3C)oc12	-2	0	-4%	7	-3	0
N#CC(C#N)=C(Nc1ccc(F)cc1)SCc1cccc(F)c1	-12	34*	-4%	-44*	-7	4
COc1ccc(C(=O)NC2CC2)cc1OC1CCN(Cc2ccccc2O)CC1	-23	2	1%	-38*	-10	0
COc1ccccc1-c1nn2c(=O)cc(CN3CCN(C(=O)/C=C/c4ccccc4)CC3)nc2s1	-1	1	1%	1	-5	-1
COC(=O)c1ccc(C(=O)NN)cc1	-3	1	-2%	-6	14	0
CCN(CC)S(=O)(=O)c1ccc2c(c1)nc(CCC(=O)Nc1ccc(N3CCOCC3)cc1)n2C	-9	8	1%	21	-2	2
CC(C)(C)n1ncc2c(=O)n(Cc3ccc(Cl)c(SC(F)(F)F)c3)cnc21	.	.	-3%	.	.	.
[O-][n+]1nc2ccccc2c2ccccc21	.	.	0%	.	.	.
COc1ccc(CCNC(=O)CN(c2cc([N+](=O)[O-])ccc2OC)S(C)(=O)=O)cc1OC	-5	2	-2%	4	32*	1
CCc1ccc(NC(=O)NCC2CCN(Cc3cccc(Cl)c3)CC2)cc1	-10	36*	-5%	-37*	25	2
O=C(CSCc1ccc(F)cc1)N1CCN(c2ccccc2F)CC1	-2	1	0%	-58*	-1	-1
COc1ccccc1/C=C(\NC(=O)c1ccccc1)C(=O)NCc1ccco1	-3	0	-5%	-2	4	0
NC(=O)c1c(NC(=O)c2ccncc2)sc2c1CCCCCC2	-9	37*	1%	-8	5	2
CSc1nc(Oc2cccc(C(F)(F)F)c2)cc(C(F)(F)F)n1	-7	2	-1%	9	-3	1
O=C(CSCc1ccccc1)N1CCN(c2ccc(F)cc2)CC1	-5	8	9%	-11	5	-2
COc1ccc(NC(=O)CNCc2ccc(Cl)cc2)cc1S(=O)(=O)N1CCOCC1	.	.	3%	.	.	.
CCN(CC(=O)NC1CCS(=O)(=O)C1)c1ccc([N+](=O)[O-])cc1C#N (configuration not stated)	-3	2	2%	-31*	5	0
O=c1cc(-c2ccccc2)nc2c(-c3ccccc3)c(C(F)(F)F)[nH]n12	-10	-1	-4%	-31*	-11	0
Cc1cc(C(C)(C)CC(C)(C)C)ccc1OCCOCC[N+](C)(C)Cc1ccccc1	-1	101*	-8%	8	-4	0
Cc1cc(C)cc(NC(=O)Cc2noc3ccccc23)c1	-2	-1	0%	-63*	-3	1
